# ChEMBL document CHEMBL1961873, “Compounds: GSK PKIS; Assays: Nanosyn kinase panel” (2012)
# Target: T1, Testis-specific serine/threonine-protein kinase 2 (Homo sapiens) (UniProt Q96PF2);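 note: each value is the mean percent inhibition of TSSK2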
# T1 sequence (whole entry): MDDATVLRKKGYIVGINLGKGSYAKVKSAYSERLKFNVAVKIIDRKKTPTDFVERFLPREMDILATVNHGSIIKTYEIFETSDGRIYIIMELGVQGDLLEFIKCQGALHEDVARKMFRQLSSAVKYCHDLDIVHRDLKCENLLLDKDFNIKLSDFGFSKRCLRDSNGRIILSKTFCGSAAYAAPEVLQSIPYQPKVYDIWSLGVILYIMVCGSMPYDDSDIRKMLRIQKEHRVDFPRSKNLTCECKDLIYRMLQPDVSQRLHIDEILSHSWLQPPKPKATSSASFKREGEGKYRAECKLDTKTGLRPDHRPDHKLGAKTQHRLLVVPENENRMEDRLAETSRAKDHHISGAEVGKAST
# Details: at 1 µM
row,Structure (SMILES),inhibition [%]
1,NC(=O)c1cc(-c2ccncc2)cc(-c2ccccc2)c1N,1.64
2,COc1cc2ncn(-c3cc(OCc4cccs4)c(C(N)=O)s3)c2cc1OC,7.11
3,COc1ccc(C2=C(N3CCc4ccccc43)C(=O)NC2=O)cc1,3.35
4,NS(=O)(=O)c1ccc(N/N=C2\C(=O)Nc3ccc(C(=O)NCCCn4ccnc4)cc32)cc1,6.71
5,O=C(Nc1n[nH]c2nc(-c3ccc(O)cc3)c(Br)cc12)C1CC1,4.53
6,Clc1ccc(CNc2nccc(-c3cnn4ncccc34)n2)cc1,-1.43
7,CS(=O)(=O)CCNCc1ccc(-c2ccc3ncnc(Nc4ccc(OCc5ccccc5)c(Br)c4)c3c2)o1,1
8,c1ccc(Oc2ccc(Nc3ncc(-c4ccccc4)o3)cc2)cc1,0.74
9,Cc1ccc(NC(=O)c2ccoc2)cc1-c1ccc(C(=O)NCC2CC2)cc1,1.22
10,C/C(Nc1ccc(S(N)(=O)=O)cc1)=C1/C(=O)Nc2ccccc21,1.13
11,Fc1ccc(-c2c(-c3ccncc3)nc3n2CCS3)cc1,2.38
12,O=C(Nc1ccc(Oc2ccc3[nH]c(NC(=O)c4ccccc4)nc3c2)cc1)Nc1cc(C(F)(F)F)ccc1F,0.74
13,O=C1NC(=O)C(c2cccc(Cl)c2)=C1Nc1ccc(Cl)c(C(=O)O)c1,4.21
14,NS(=O)(=O)c1ccc(Nc2cc(-c3ccc(O)c(F)c3)n[nH]2)cc1,-0.52
15,COC(=O)Nc1nc2ccc(Sc3ccc(NC(=O)Nc4cc(C(F)(F)F)ccc4F)cc3)cc2[nH]1,-1.84
16,Cc1nnc(-c2ccc(C)c(-c3ccc(C(=O)NCc4ccc(Cl)cc4)cc3)c2)o1,3.27
17,COc1ccc2ncn(-c3cc(O[C@H](C)c4ccccc4Cl)c(C(N)=O)s3)c2c1,1.28

row,Structure (SMILES),inhibition [%]
1,COc1cc(N2CCN(C(C)C)CC2)ccc1Nc1nc(Nc2ccc(F)cc2C(=O)NC[C@@H](O)CO)c2cc[nH]c2n1,53.7
2,NS(=O)(=O)c1ccc(N/N=C2\C(=O)Nc3ccc(-c4cnco4)cc32)cc1,1.76
3,CN1CCN(CCCNc2nc3ccc(Oc4ccc(NC(=O)Nc5cc(C(F)(F)F)ccc5F)cc4)cc3[nH]2)CC1,-1.46
4,Fc1ccc(-c2ncn(C3CCNCC3)c2-c2ccnc(Oc3ccc(Oc4ccccc4)cc3)n2)cc1,2.4
5,COc1cc(Nc2ncc3c(C)nc(-c4cccc(Oc5ccccc5)c4)n3n2)cc(OC)c1OC,-1.11
6,CCc1ccc(Oc2nccc(-c3c(-c4ccc(F)cc4)ncn3C3CCNCC3)n2)cc1,2.6
7,Cc1ccc(C(=O)NC(C)C)cc1-c1ccc(C(=O)NCC2CC2)cc1,-1.52
8,COc1cccc(-n2cnc3c(N/N=C/c4ccncc4)ncnc32)c1,4.98
9,Fc1ccc(-c2ncn(C3CCNCC3)c2-c2ccnc(Oc3ccc4c(c3)OCO4)n2)cc1,4.26
10,O=C(NCC1CC1)c1ccc(-c2cccc(C(=O)NC3CC3)c2)cc1,-1.83
11,C#Cc1cccc(Nc2ncnc3ccc(OCCCCNCCS(C)(=O)=O)cc23)c1,2.71
12,NCc1ccc(-n2c(-c3nonc3N)nc3cnccc32)cc1,3.08
13,O=C(Nc1n[nH]c2cc(-c3ccccc3)ccc12)C1CC1,0.6
14,CCS(=O)(=O)c1ccc(OC)c(Nc2ncc(-c3cccc(-c4ccccc4F)c3)o2)c1,-0.69
15,CNC(=O)c1cncc(/C=C/c2c(C)cccc2C)c1,-1.42
16,CCC(=O)Nc1ccc(C)c(-c2ccc(C(=O)NCC3CC3)cc2)c1,1.74
17,c1ccc(-c2n[nH]cc2-c2ccnc(-c3ccc(OCCN4CCOCC4)cc3)c2)nc1,-0.96

# Target: Casein kinase I isoform alpha (Homo sapiens) (UniProt P48729);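 note: values are the mean percent inhibition of CK1a, averaged over measurements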
# Details: at 0.1 µM
# Chain of Casein kinase I isoform alpha (Homo sapiens) (P48729 2-337 limits assumed): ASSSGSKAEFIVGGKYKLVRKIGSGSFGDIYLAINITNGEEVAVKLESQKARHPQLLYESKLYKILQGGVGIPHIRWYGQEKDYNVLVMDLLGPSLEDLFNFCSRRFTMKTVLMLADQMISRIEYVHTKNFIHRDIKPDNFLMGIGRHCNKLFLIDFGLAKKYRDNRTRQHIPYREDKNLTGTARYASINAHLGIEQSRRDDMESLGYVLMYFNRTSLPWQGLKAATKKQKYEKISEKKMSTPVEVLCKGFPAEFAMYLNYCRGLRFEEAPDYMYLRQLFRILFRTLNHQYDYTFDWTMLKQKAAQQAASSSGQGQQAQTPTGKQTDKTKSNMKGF
row,Structure (SMILES),inhibition [%]
1,NC(=O)c1cc(-c2ccncc2)cc(-c2ccccc2)c1N,4.55
2,COc1cc2ncn(-c3cc(OCc4cccs4)c(C(N)=O)s3)c2cc1OC,2
3,COc1ccc(C2=C(N3CCc4ccccc43)C(=O)NC2=O)cc1,3.74
4,NS(=O)(=O)c1ccc(N/N=C2\C(=O)Nc3ccc(C(=O)NCCCn4ccnc4)cc32)cc1,3.95
5,O=C(Nc1n[nH]c2nc(-c3ccc(O)cc3)c(Br)cc12)C1CC1,4.72
6,Clc1ccc(CNc2nccc(-c3cnn4ncccc34)n2)cc1,2.75
7,CS(=O)(=O)CCNCc1ccc(-c2ccc3ncnc(Nc4ccc(OCc5ccccc5)c(Br)c4)c3c2)o1,1.67
8,c1ccc(Oc2ccc(Nc3ncc(-c4ccccc4)o3)cc2)cc1,5.38
9,Cc1ccc(NC(=O)c2ccoc2)cc1-c1ccc(C(=O)NCC2CC2)cc1,1.36
10,C/C(Nc1ccc(S(N)(=O)=O)cc1)=C1/C(=O)Nc2ccccc21,2.64
11,Fc1ccc(-c2c(-c3ccncc3)nc3n2CCS3)cc1,2.51
12,O=C(Nc1ccc(Oc2ccc3[nH]c(NC(=O)c4ccccc4)nc3c2)cc1)Nc1cc(C(F)(F)F)ccc1F,3.86
13,O=C1NC(=O)C(c2cccc(Cl)c2)=C1Nc1ccc(Cl)c(C(=O)O)c1,1.07
14,NS(=O)(=O)c1ccc(Nc2cc(-c3ccc(O)c(F)c3)n[nH]2)cc1,-2.61
15,COC(=O)Nc1nc2ccc(Sc3ccc(NC(=O)Nc4cc(C(F)(F)F)ccc4F)cc3)cc2[nH]1,-0.33
16,Cc1nnc(-c2ccc(C)c(-c3ccc(C(=O)NCc4ccc(Cl)cc4)cc3)c2)o1,2.79
17,COc1ccc2ncn(-c3cc(O[C@H](C)c4ccccc4Cl)c(C(N)=O)s3)c2c1,2.14

row,Structure (SMILES),inhibition [%]
1,COc1cc(N2CCN(C(C)C)CC2)ccc1Nc1nc(Nc2ccc(F)cc2C(=O)NC[C@@H](O)CO)c2cc[nH]c2n1,4.46
2,NS(=O)(=O)c1ccc(N/N=C2\C(=O)Nc3ccc(-c4cnco4)cc32)cc1,0.46
3,CN1CCN(CCCNc2nc3ccc(Oc4ccc(NC(=O)Nc5cc(C(F)(F)F)ccc5F)cc4)cc3[nH]2)CC1,1.84
4,Fc1ccc(-c2ncn(C3CCNCC3)c2-c2ccnc(Oc3ccc(Oc4ccccc4)cc3)n2)cc1,10.7
5,COc1cc(Nc2ncc3c(C)nc(-c4cccc(Oc5ccccc5)c4)n3n2)cc(OC)c1OC,6.15
6,CCc1ccc(Oc2nccc(-c3c(-c4ccc(F)cc4)ncn3C3CCNCC3)n2)cc1,6.84
7,Cc1ccc(C(=O)NC(C)C)cc1-c1ccc(C(=O)NCC2CC2)cc1,-3.83
8,COc1cccc(-n2cnc3c(N/N=C/c4ccncc4)ncnc32)c1,0.17
9,Fc1ccc(-c2ncn(C3CCNCC3)c2-c2ccnc(Oc3ccc4c(c3)OCO4)n2)cc1,6.52
10,O=C(NCC1CC1)c1ccc(-c2cccc(C(=O)NC3CC3)c2)cc1,2.21
11,C#Cc1cccc(Nc2ncnc3ccc(OCCCCNCCS(C)(=O)=O)cc23)c1,2.51
12,NCc1ccc(-n2c(-c3nonc3N)nc3cnccc32)cc1,3.56
13,O=C(Nc1n[nH]c2cc(-c3ccccc3)ccc12)C1CC1,3.51
14,CCS(=O)(=O)c1ccc(OC)c(Nc2ncc(-c3cccc(-c4ccccc4F)c3)o2)c1,-0.76
15,CNC(=O)c1cncc(/C=C/c2c(C)cccc2C)c1,4.35
16,CCC(=O)Nc1ccc(C)c(-c2ccc(C(=O)NCC3CC3)cc2)c1,2.53
17,c1ccc(-c2n[nH]cc2-c2ccnc(-c3ccc(OCCN4CCOCC4)cc3)c2)nc1,0.38
